The whole screen tested about 220,000 compounds, of which about 150 (0.068%) were called active. Many of the other results were omitted from the sample, so actives are more common in it than they were. A number with no mark means an inactive call.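 The calls were made as follows: active = activation, meaning protection from cell death, of at least 50% relative to plate controls; inactive = activation below 50%.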
assay: rescue of FADD-deficient Jurkat cells from TNF-alpha death – single concentration, primary screen (AID 463075); details: Jurkat FADD-/- TNF necroptosis rescue, ATP luminescence, 24 h; at 10 µM; active compounds read high; 0 = TNF only, 100 = no-TNF cells;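 also: necroptosis triggered by 40 ng/mL TNF-alpha added together with compound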

SMILES | activation (protection from cell death)
CCOC(=O)C1=C(CC)Nc2ccccc2N=C1NC(=O)c1cccc(S(=O)(=O)N2CCCC2)c1 | -3.1%
O=C1CC(c2ccccc2)C(=O)N1c1cccc(O)c1 (configuration not stated) | 52% (active)
O=C(COC(=O)Cc1ccc(Br)cc1)Nc1c(F)c(F)c(F)c(F)c1F | -0.784%
CN(C(=O)c1c(Cl)cnn1C)C12CC3CC(CC(C3)C1)C2 | -0.801%
COc1ccc(N(CC(=O)NC2CCCCC2)S(=O)(=O)c2c(C)[nH]c(=O)[nH]c2=O)cc1 | -0.527%
O=[N+]([O-])c1ccc(N/N=C2/CCCCC2c2ccccn2)c([N+](=O)[O-])c1 (configuration not stated) | 2.74%
OCC1(CCc2ccccc2)CCN(Cc2ccc3nsnc3c2)CC1 | 1.53%
CCc1ccccc1NC(=O)CN(c1ccc(OC)cc1OC)S(=O)(=O)c1ccccc1[N+](=O)[O-] | 0.342%
COc1cccc(CC(=O)N2CCCC(CCC(=O)N3CCN(c4ccccn4)CC3)C2)c1 (configuration not stated) | 2.68%
O=C(Nc1ccn(Cc2ccccc2F)n1)c1ccc(COc2ccc(Cl)cc2Cl)o1 | -6.7%
COc1ccc(C(=O)NC2CCN(C(=S)Nc3ccccc3)CC2)cc1 | 0.717%
CS(=O)(=O)c1ccc2nc(NC(=O)c3ccc(N4CCCC4=O)cc3)sc2c1 | -0.943%
CCOC(=O)c1cc(Sc2ccccc2N)cc(C(=O)OCC)n1 | 0.0548%
C[C@@H]1C[C@@H]2O[C@H]2/C=C\C=C\C(=O)Cc2c(Cl)c(O)cc(O)c2C(=O)O1 | 36.6%
C/C(=N\N=C(N)N)c1ccc(Cl)cc1 | 2.76%
COc1ccc(Br)cc1C(=O)Nc1cccc(C)c1C | 0.986%
CCn1cc(C(=O)Nc2cc(C)ccc2C)c(=O)c2ccc(C)nc21 | 0.491%
O=C(Nc1ccc(F)cc1)c1cc2c(s1)CCCC2 | -1.43%
O=C1CC(NNc2ccccc2)C(=O)N1c1cccc(Cl)c1 (configuration not stated) | -2.98%
CCN(CC(=O)Nc1cccc(S(N)(=O)=O)c1)Cc1nc2ccccc2c(=O)[nH]1 | 2.32%
Cc1cc(C(=O)OCC(=O)Nc2ccc(F)c(F)c2)c(C)o1 | 3.31%

SMILES | activation (protection from cell death)
O=C(NC(Cc1c[nH]c2ccccc12)C(=O)N/N=C/c1ccc(Br)cc1)c1cccs1 (configuration not stated) | -2.26%
Cc1cc([N+](=O)[O-])nn1CC(=O)Nc1ccc(Cc2ccncc2)cc1 | 3.27%
Cc1ccc2nc(SC(C)C(=O)NCc3ccco3)[nH]c2c1 (configuration not stated) | -0.614%
CCCc1cc(=S)n2c([nH]c3ccccc32)c1C#N | -1.86%
Clc1ncn(CCOc2ccccc2)c1Cl | 3.48%
COc1ccc(-n2c(C)nn(CC3CC3)c2=O)cc1 | 68.3% (active)
COC(=O)COc1cccc2c(=O)n(CC(=O)NCc3ccccc3)ccc12 | -12.7%
COc1ccc(-c2ccc(CCC(=O)O)n2-c2ccc(O)cc2)cc1 | 0.347%
COc1cc2nc(Cl)nc(NCCO)c2cc1OC | -0.0465%
COC(=O)c1ccc(NC(=O)CSc2nncc3ccc(OC)c(OC)c23)cc1 | -0.335%
Cc1c(CN2CCCCC2)c(O)n(CCO)c(=O)c1C#N | -0.121%
COc1ccc(NC(=S)N2N=CCC2c2ccccc2)cc1 (configuration not stated) | 87.5% (active)
CCN(Cc1ccncc1)C(=O)c1cccc(S(=O)(=O)N2CCOCC2)c1 | 0.919%
CN(C)c1ccc(-n2cccc2/C=N/n2cnnc2)cc1 | 1.75%
Cn1c(S(=O)(=O)O)nc2ccccc21 | 1.18%
Cc1ccc(O)c(-c2cc(C(=O)NCc3ccccc3)[nH]n2)c1 | -18.4%
Cn1nccc1NC(=O)Nc1ccc(OC(F)(F)F)cc1 | 2.9%
CC(C)(C)c1ccc(/C=C2\SC(=O)N=C2N)cc1 | 2.08%
C/C(CCc1ccccc1)=N\NC(=O)c1ccc(CN2CCOCC2)cc1 | 0.488%
Cc1nc(N2CCOCC2)sc1C(=O)NN | 0.605%
COc1ccc(NC(=O)c2sccc2SCC#N)cc1 | -2.27%

SMILES | activation (protection from cell death)
Cc1ccc(N2C(=O)SC(N(CC(=O)O)c3ccc(C)cc3)C2=O)cc1 (configuration not stated) | 0.355%
C=CCNC(=O)c1cc2nc(C3CC3)cc(C(F)F)n2n1 | 0.00242%
O=C(CCc1ccccc1)Nc1ncc([N+](=O)[O-])s1 | 9.81%
N#Cc1c(-c2ccc(Cl)cc2)c2c([nH]c1=S)CCCC2 | -2.48%
CCCCS(=O)c1snnc1C (configuration not stated) | -0.406%
COc1ccc(/C=C/C(=O)c2cc(Br)ccc(=O)c2O)cc1 | -1.56%
O=C(NCCCCCCCCCNC(=O)C(F)(F)F)C(F)(F)F | -0.812%
CCc1cc(CNC(=O)CC2C(=O)NCCN2Cc2ccccc2C(F)(F)F)on1 (configuration not stated) | 1.76%
S=C(Nc1ccc(Br)cc1Cl)NC1CCN(Cc2ccccc2)CC1 | 1.9%
CCn1c2ccccc2c2cc(CC(N)=O)ccc21 | -1.12%
CCOC(=O)/C(=N\Nc1cc(Cl)ccc1Cl)N1CCN(C)CC1 | 7.63%
Cc1ccc(S(=O)(=O)N2CCN(CC(=O)N/N=C/c3cc([N+](=O)[O-])ccc3Cl)CC2)cc1 | 4.63%
CCOC(=O)/C=c1\s/c(=C\c2ccc(C#N)cc2)c(=O)n1CC(=O)Nc1cccc(C)c1C | 0.5%
COc1ccc(CCN2C(=O)CC(N3CCC(C(N)=O)CC3)C2=O)cc1OC (configuration not stated) | 1.77%
CCC(C)n1c(-c2cc(OC)c(OC)c(OC)c2)nc2nc3ccccc3nc21 (configuration not stated) | -16.6%
O=c1ccnc(Nc2ccc(Cl)cc2)[nH]1 | 2.1%
COc1cc(C=O)ccc1Oc1nnnn1-c1ccccc1 | -3.04%
Cc1csc(Nc2ccc(Cl)cc2)[n+]1-c1ccc(Cl)cc1 | 52.7% (active)
C=CCNc1nc(N)c(C(=C(C#N)C#N)c2ccccc2)s1 | -6.24%
Cc1nnc(Nc2ccccc2F)s1 | 0.78%
